Records with an inconclusive call do not appear. Values without a mark were called inactive. The call rests on the fitted dose curve; in most records, active means well fitted curve in the direction sought with a large enough effect in the repeat runs; inconclusive means weak or mixed curves; inactive means no such curve, though single readings can be large; an effect the other way counts as inactive or inconclusive.
On the % scale 0 is the no-effect control and ±100 the full control effect.

The first test can be described thus: qHTS RealTime-Glo MT Cell Viability Assay in HepG2 cells - 0 hour (AID 1224889). Further: nearly all actives have a fitted effect of over 50% in size. As to conditions: RealTime-Glo luminescence; series mostly up to 76.8 µM; activity change, negative = cytotoxicity: at the top concentration. The method, boiled down: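 Real-time, nonlytic viability: 600 HepG2 cells/well mixed with NanoLuc enzyme plus prosubstrate; 5 h settle, compound (DMSO) added by pintool; luminescence monitored over 40 h at 37 C.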
Background: qHTS replaces the single test concentration by a dilution series.
For the compound `OCCCCC(O)CO` (stereo not drawn), the “activity change, negative = cytotoxicity” value is 10.9%. Still for that read-out and setting: the figure for `Cc1cccc2nccnc12` is -2.83%; for `CN(C)C(=O)CNC(=O)Cc1ccccc1` it is -5.4% [at 35.3 µM].

Turning to `CN(CCOc1ccc(NS(C)(=O)=O)cc1)CCc1ccc(NS(C)(=O)=O)cc1`, the “activity change, negative = cytotoxicity” value is 6.54% [at 35.3 µM]. Still for that read-out and setting: the same measure for `Cc1[nH]cnc1-c1ccc(Cl)cc1`: 6.61% [at 35.3 µM]. Still for that read-out and setting: the figure for `c1ccc2c(c1)ccc1c3ccccc3ccc21` is -0.781% [at 35.3 µM]; for `NS(=O)(=O)c1cc2c(cc1Cl)CN(C1CCCCC1)C2=O` it is 4.23% [at 35.3 µM]; for `Oc1cn2c(n1)Nc1ccc(Cl)c(Cl)c1C2` it is -2.51% [at 15.8 µM]. Same read-out and setting: the figure for `CCOC(=O)c1ncn2c1CN(C)C(=O)c1cc(F)ccc1-2` is 0.965% [at 35.3 µM]; for `CN1C(C)(C)CCCC1(C)C` it is -0.826% [at 35.3 µM]; for `CC(C)(C)c1cc(CCC(=O)NN)cc(C(C)(C)C)c1O` it is -4.74%. Turning to `C[Si](C)=O`, the activity change, negative = cytotoxicity is 8.65% [at 6.97 µM].

For the compound `CCc1ccc(C=O)cc1`, the “activity change, negative = cytotoxicity” value was 3.41%.

As for `CC(=O)OC(C)OC(=O)C(C)c1ccc(-c2ccccc2)c(F)c1` (stereo not drawn), the “activity change, negative = cytotoxicity” value was -17% [at 35.3 µM]. Still for that read-out and setting: the figure for `COP(=O)(OC)OC(c1ccc(Cl)cc1)P(=O)(OC)OC` (stereo not drawn) is 1.07% [at 35.3 µM]; for `CCOCCOCCOCC` it is -1.62%.

`CC1=C(C(=O)O)N2C(=O)[C@@H](NC(=O)[C@H](N)c3ccc(O)cc3)[C@H]2SC1`: the “activity change, negative = cytotoxicity” value is -0.14% [at 35.3 µM].

As for `COc1ccc2c(c1OC)C(=O)O[C@@H]2[C@H]1c2c(cc3c(c2OC)OCO3)CCN1C`, the “activity change, negative = cytotoxicity” value is -3.56% [at 35.3 µM]. The same measure, in the same setting: the same measure for `CC(C)CC(=O)O`: -3.25%; for `CC(COC(C)(C)C)OCCCO` (stereo not drawn): 0.901%. Same read-out and setting: the same measure for `CC(C)CCCCOC(=O)c1ccccc1C(=O)OCCCCC(C)C`: -0.469%; for `CC(CO)c1ccccc1` (stereo not drawn): 1.58%; for `O=C(OCC(COC(=O)c1cccnc1)(COC(=O)c1cccnc1)COC(=O)c1cccnc1)c1cccnc1`: 2.32% [at 35.3 µM].

Regarding `CCOC(=O)c1ccc(OC(=O)CCCCCN=C(N)N)cc1`, the “activity change, negative = cytotoxicity” value is -7.84% [at 35.3 µM].

Take `CC(C)(C)c1n[nH]c(=S)n(N)c1=O`: the “activity change, negative = cytotoxicity” value was -1.02%. For `CC(=O)Nc1ccc(S(=O)(=O)Cl)cc1`, the “activity change, negative = cytotoxicity” value was -29.1%. Still for that read-out and setting: the figure for `Cc1ccccc1OCC(O)CO` (stereo not drawn) is -1.49% [at 35.3 µM].

`COC(=O)C1CC(=O)C(C(=O)OC)CC1=O` (stereo not drawn): the activity change, negative = cytotoxicity was -20.4% [at 6.97 µM].

Turning to `BrCc1cccc(Oc2ccccc2)c1`, the “activity change, negative = cytotoxicity” value was -6.5%. `Cc1cccc(OCC(O)CNC(C)(C)C)c1C` (stereo not drawn): the “activity change, negative = cytotoxicity” value is 16.4% [at 35.3 µM].

The nature of a further test: A CellTox Green Cytotoxicity Assay to monitor cytotoxicity in HepG2 cells - 8 hour (AID 1224890). Further: nearly all actives have a fitted effect of over 45% in size. Particulars: CellTox Green fluorescence; series mostly up to 76.8 µM; cytotoxicity increase: at the top concentration. An outline of the steps:
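Cytotoxicity was tracked as dead-cell DNA fluorescence in HepG2 cells treated with test compounds at 37 C; each time-point value comes from one kinetic series spanning 0, 8, 16, 24, 32 and 40 h.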
On to `OCCCCC(O)CO` (stereo not drawn), for which the “cytotoxicity increase” value is 4.87%. In the case of `CN(C)C(=O)CNC(=O)Cc1ccccc1`, the “cytotoxicity increase” value was -17.7% [at 35.3 µM]. Consider `CN(CCOc1ccc(NS(C)(=O)=O)cc1)CCc1ccc(NS(C)(=O)=O)cc1`, for which the “cytotoxicity increase” value was -14.7% [at 35.3 µM]. As to `C=CC(OCC)OCC`, the “cytotoxicity increase” value is 11.1%. As to `CCCCCCCCSCC`, the “cytotoxicity increase” value was -1.31%.

As for `Cc1[nH]cnc1-c1ccc(Cl)cc1`, the “cytotoxicity increase” value was 6.82% [at 35.3 µM]. Consider `c1ccc2c(c1)ccc1c3ccccc3ccc21`, for which the “cytotoxicity increase” value was 1.06% [at 35.3 µM]. Regarding `NS(=O)(=O)c1cc2c(cc1Cl)CN(C1CCCCC1)C2=O`, the “cytotoxicity increase” value was 1.99% [at 35.3 µM]. Still for that read-out and setting: the same measure for `Oc1cn2c(n1)Nc1ccc(Cl)c(Cl)c1C2`: -5.9% [at 15.8 µM]; for `CCOC(=O)c1ncn2c1CN(C)C(=O)c1cc(F)ccc1-2`: -8.27% [at 35.3 µM]; for `CN1C(C)(C)CCCC1(C)C`: 25.6% [at 35.3 µM]. On the same count and under the same terms, the same measure for `CC(C)(C)c1cc(CCC(=O)NN)cc(C(C)(C)C)c1O`: 6.28%; for `C[Si](C)=O`: -1.81% [at 6.97 µM]. Take `CCc1ccc(C=O)cc1`: the “cytotoxicity increase” value was -2.75%. Regarding `CC(=O)OC(C)OC(=O)C(C)c1ccc(-c2ccccc2)c(F)c1` (stereo not drawn), the “cytotoxicity increase” value was 16.3% [at 35.3 µM]. Regarding `COP(=O)(OC)OC(c1ccc(Cl)cc1)P(=O)(OC)OC` (stereo not drawn), the “cytotoxicity increase” value is -9.19% [at 35.3 µM].

With `CC1=C(C(=O)O)N2C(=O)[C@@H](NC(=O)[C@H](N)c3ccc(O)cc3)[C@H]2SC1`, the “cytotoxicity increase” value is -8.6% [at 35.3 µM]. Still for that read-out and setting: the same measure for `COc1ccc2c(c1OC)C(=O)O[C@@H]2[C@H]1c2c(cc3c(c2OC)OCO3)CCN1C`: 2.54% [at 35.3 µM]; for `CC(C)CC(=O)O`: 0.336%; for `O=C(OCC(COC(=O)c1cccnc1)(COC(=O)c1cccnc1)COC(=O)c1cccnc1)c1cccnc1`: -0.427% [at 35.3 µM]. Regarding `CCOC(=O)c1ccc(OC(=O)CCCCCN=C(N)N)cc1`, the “cytotoxicity increase” value was -0.316% [at 35.3 µM]. The same measure, in the same setting: the figure for `CC(C)(C)c1n[nH]c(=S)n(N)c1=O` is -15.7%; for `CC(C)C(=O)OCCc1ccccc1` it is 1%; for `CC(=O)Nc1ccc(S(=O)(=O)Cl)cc1` it is -12.1%. On the same count and under the same terms, the same measure for `CCCCOC(=O)c1ccccc1`: 6.67%; for `COC(=O)C1CC(=O)C(C(=O)OC)CC1=O` (stereo not drawn): -5.53% [at 6.97 µM]. On the same count and under the same terms, the figure for `BrCc1cccc(Oc2ccccc2)c1` is 16.7%; for `Cc1cccc(OCC(O)CNC(C)(C)C)c1C` (stereo not drawn) it is -0.143% [at 35.3 µM].

(Values after PubChem BioAssay (Tox21).)
